Screens from PubChem BioAssay.
This is a sample that favours compounds with a hit; in the whole collection about 5.4% have one here.
Gal4-VP16 FLuc: inhibits Gal4-VP16 luciferase reporter, ROR gamma counter-screen; AID 2546; Drosophila S2 Gal4-VP16 UAS-luciferase, luminescence, 20 h; Potency, µM (highest dose often 53.6 µM), for inactives: at the top dose activity, negative = inhibition, actives largely listed as inhibitors; hit rate 3.5% among 310,000;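 note: Gal4-VP16 expression switched on by copper sulfate through the metallothionein promoter; potency is the fitted concentration of half-maximal effect; % is set by controls: 0 for no effect and ±100 for the full control effect; nearly all actives have a fitted effect of over 50% in size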
RORg inh: inhibitors of mouse ROR gamma transcriptional activity; hit rate 5.4% among 310,000; Potency, µM (titrated, usually from 53.6 µM), for the others: at the highest dose activity change, negative = inhibition, usual class: inhibitors; P51450; Drosophila S2 Gal4-RORgamma UAS-luciferase reporter, 20 h; note: potency is the fitted concentration of half-maximal effect; % is set by controls: 0 for no effect and ±100 for the full control effect; nearly all actives have a fitted effect of over 60% in size
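ROR gamma transcriptional activity was tracked as Gal4-UAS luciferase output in stably transfected Drosophila Schneider cells, with compound added 1 hr before 700 uM copper sulfate induction and a 20 hr ambient-temperature incubation.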
p53 reactivation: restores transcriptional activity of mutant p53; AID 504706; hit rate 0.063% among 320,000; H1299 p53-A138V BP100-luciferase reporter, luminescence, 24 h; Potency, µM (series often up to 92.2 µM), for the others: at the highest dose activity change, positive = activation, hits mostly activators; note: potency is the fitted concentration of half-maximal effect; % of control where 0% means no effect; nearly all actives have a fitted effect of over 45% in size
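p53-null H1299 cells stably carrying temperature-sensitive p53-A138V and a BP100-luciferase reporter were pinned with compounds (4-point, 1:5 series) and held 24 hrs at 37 deg C. Luminescence was read 10 min after detection reagent.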
Six1-Eya2 blk: Six1/Eya2 interaction inhibition; activity change, % (no concentration beside the values); hit rate 0.56% among 360,000; AlphaScreen GST-Six1/His-Eya2 binding, biochemical; hits give low values; Q15475+O00167; in the data active = activity change below about -65%; inconclusive = mostly about -30% to -63%; note: % is set by controls: 0 for no effect and ±100 for the full control effect
Target sequence (O00167 whole entry, looked up): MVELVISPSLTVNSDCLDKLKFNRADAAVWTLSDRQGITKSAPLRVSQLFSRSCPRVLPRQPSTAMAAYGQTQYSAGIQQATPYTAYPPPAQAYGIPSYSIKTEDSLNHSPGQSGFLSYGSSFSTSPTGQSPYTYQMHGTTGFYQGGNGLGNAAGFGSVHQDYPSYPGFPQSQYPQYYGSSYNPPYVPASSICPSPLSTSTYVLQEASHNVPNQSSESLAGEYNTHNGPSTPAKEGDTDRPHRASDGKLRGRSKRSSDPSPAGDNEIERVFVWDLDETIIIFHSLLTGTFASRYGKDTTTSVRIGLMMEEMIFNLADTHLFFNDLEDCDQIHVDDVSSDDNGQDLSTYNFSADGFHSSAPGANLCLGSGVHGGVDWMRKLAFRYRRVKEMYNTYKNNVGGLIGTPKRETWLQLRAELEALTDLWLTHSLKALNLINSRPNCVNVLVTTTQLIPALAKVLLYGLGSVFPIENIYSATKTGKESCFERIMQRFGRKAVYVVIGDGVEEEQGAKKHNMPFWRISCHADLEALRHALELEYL
Target sequence (Q15475 whole entry, looked up): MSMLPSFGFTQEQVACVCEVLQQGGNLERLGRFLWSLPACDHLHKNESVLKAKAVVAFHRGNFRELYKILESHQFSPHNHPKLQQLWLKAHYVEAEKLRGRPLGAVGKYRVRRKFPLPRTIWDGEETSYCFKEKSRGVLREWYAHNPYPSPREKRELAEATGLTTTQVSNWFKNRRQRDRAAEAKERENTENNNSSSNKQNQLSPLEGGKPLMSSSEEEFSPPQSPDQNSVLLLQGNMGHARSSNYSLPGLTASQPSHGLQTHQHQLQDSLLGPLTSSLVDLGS
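Homogeneous AlphaScreen proximity assay pairing GST-Six1 with His-tagged Eya2 (added as 5X mix: 250 nM and 500 nM) in 50 mM Tris pH 8.0, 300 mM NaCl, 1 mM TCEP. Glutathione donor and nickel acceptor beads; 1 h, 37 °C, dark.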
CtBP-E1A blk: CtBP/E1A binding inhibition | AlphaScreen GST-E1A/His-CtBP binding, 1536-well; hits give low values | activity change, % (test concentration not listed) | hit rate 0.49% among 340,000; in the data active = activity change below about -65%; inconclusive = mostly about -30% to -63%; note: % is set by controls: 0 for no effect and ±100 for the full control effect
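In 5 uL wells, 23 nL compound meets equimolar GST-E1A and His-CtBP (5X stock 125 nM each) for 2 h, 37 °C. Beads (5X, 50 ug/mL) then 1 h, 37 °C, dark.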
Numbers without * were called inactive; ? = inconclusive; · = no result given; [ ] = remark or other dose. Unless noted, calls come from the whole dose curve; as a rule, active = well fitted curve in the direction sought with a large enough effect; inconclusive = small, poorly fitted or top-dose-only effect, or another doubt; inactive = no such curve, though single readings can be large; an effect the other way counts as inactive or inconclusive.

SMILES	Gal4-VP16 FLuc	RORg inh	p53 reactivation	Six1-Eya2 blk	CtBP-E1A blk
C/C(=N\Nc1nc(C)c(C)s1)c1ccc([N+](=O)[O-])cc1	?	11µM*	2%	-15	-3
O=C1N/C(=N\c2ccccn2)SC1Cc1ccccc1Cl (configuration not stated)	1µM*	0.71µM*	4%	-2	·
N#CC1=C(S)N(c2ccccc2)C2(CCCCC2)NC1=O	?	13µM*	?	2	6
CCCN(CC1CC1)C(=S)NC(=O)c1ccc(S(=O)(=O)N2CCOCC2)cc1	0.89µM*	0.35µM*	-3%	-5	5
COc1cc(N=c2oc3c(C)ncc(CO)c3cc2C(N)=O)cc(OC)c1OC	3%[10 µM]	14%	2%	-79*	0
COc1ccc(CNC(=S)NCc2ccc(OC)cc2)cc1	-8%[10 µM]	13µM*	-2%	-7	-11
Cc1cccc(-c2cc3nc4c(c(N5CCOCC5)n3n2)CCCC4)c1	·	4%[0.365 µM]	?	7	6
CCN(CC)C(=O)c1[nH]cnc1C(=O)N[C@@H](C)C(=O)OCc1ccccc1	-6%	-24%	-3%	-1	3
C=C1C(=O)O[C@@H]2[C@H]1[C@@H](OC(=O)/C(C)=C/C)C/C(C)=C\C(=O)/C=C(\C)[C@@H]2O	11µM*	?	-17%	0	·
CN(C(=O)/C=C/c1ccc(F)cc1)C1CCCCC1	·	·	·	5	-1
O=C(O)COc1ccc(Br)cc1/C=N\Nc1ccccn1	-21%	2.2µM*	10%	0	-2
CCC(Sc1nc(C)cc(C)n1)C(=O)Nc1ccc(Cl)cn1 (configuration not stated)	3%	16%	-6%	-3	8
O=CN1CCN(C(=O)CC(c2ccccc2)c2cc(Br)ccc2O)CC1 (configuration not stated)	1%	0%	-13%	-11	-21
CCOC(=O)c1cnc(-n2nc(C)cc2C)nc1Oc1ccc(C(=O)OC)cc1	3%	-22%	18%	-1	-8
Oc1ccc2ccccc2c1CN1CCN(c2ccccc2)CC1	12%	7%	1%	-2	6
COc1ccc2[nH]cc(CCNc3ccnc(-c4ccc(C(=O)N(C)C)cc4)n3)c2c1	0%	9%	·	·	·
COc1ccc(NC(=S)NC(NC(=O)C(C)C)C(Cl)(Cl)Cl)c([N+](=O)[O-])c1 (configuration not stated)	?	18µM*	-12%	-10	-7
CCOc1ccc(C2C3=C(Nc4nc(N)[nH]c(=O)c42)c2ccccc2C3=O)cc1 (configuration not stated)	-2%	-6%	-7%	-72*	-4
Cc1cccc(OCC(=O)NCC(=O)N/N=C/c2c(C)[nH]c3ccccc23)c1	-11%	0%	-4%	-6	-1
Cc1ccc(NC(=S)NCCc2ccc(S(N)(=O)=O)cc2)cc1C	0%	?	-8%	-3	-2
CCOc1ccc(S(=O)(=O)N2CCC(C(=O)NCc3ccncc3)CC2)cc1Cl	16%	-1%	-1%	9	2
Cc1nn(-c2ccc(F)cc2)c(Cl)c1/C=N/NC(=O)c1ccc(O)cc1	2.2µM*	?	0%	-14	0
Cc1ccc(S(=O)(=O)N2CCN(C(C(=O)Nc3ccc(F)cc3)c3ccccc3)CC2)cc1 (configuration not stated)	-12%	36%	-7%	2	-8
O=C(CCN1C(=O)/C(=C\c2ccc(F)cc2)SC1=S)Nc1ccccc1	-18%	11%	5%	0	16
COc1cccc(NC(=S)N2CCN(Cc3ccccc3)CC2)c1	20µM*	?	3%	-5	2
SMILES	Gal4-VP16 FLuc	RORg inh	p53 reactivation	Six1-Eya2 blk	CtBP-E1A blk
COc1ccc(S(=O)(=O)N2CCCCC2)cc1NC(=O)[C@@H]1CCCN1C(=O)c1cccs1	·	·	·	4	-16
N#Cc1c2n(c3c(=O)[nH]cnc13)CCCC2	-1%	-4%	-5%	-29	?
CCOC(=O)c1ccc(NC(=O)c2nc[nH]c2C(=O)NCCCCCNC(=O)OC(C)(C)C)cc1	?	11µM*	0%	-2	2
CCn1ccnc1CN(C)Cc1cn(-c2ccccc2)nc1-c1ccc(OC)cc1F	?	3.5µM*	1%	-17	-25
CC1CN(C(=O)N2c3ccccc3Sc3ccccc32)CC(C)O1 (configuration not stated)	3.5µM*	31%	4%	2	-2
CSc1ccccc1C(=O)NCCSC(C)(C)C	13%	34%	-8%	-2	5
O=S(=O)(c1ccc(F)c(F)c1)N1CCN(S(=O)(=O)c2cccs2)CC1	5%	4%	4%	-1	2
